Screening data (PubChem BioAssay)
Compounds with a hit are over-represented: about 2.4% of the library has one in this group of screens.
Cruzain inh noDet: qHTS Assay for Promiscuous and Specific Inhibitors of Cruzain (without detergent); Cruzipain (Trypanosoma cruzi), P25779; purified cruzain, Z-FR-AMC fluorescence, no detergent; Potency, µM, for the others: max response, negative = inhibition, actives largely listed as inhibitors; actives 2.3% (n = 200,000);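 also: plate controls were enzyme without inhibitor for no effect and buffer without enzyme for full effect; nearly all actives have a fitted effect of over 40% in size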
Target sequence (P25779 123-467 limits assumed): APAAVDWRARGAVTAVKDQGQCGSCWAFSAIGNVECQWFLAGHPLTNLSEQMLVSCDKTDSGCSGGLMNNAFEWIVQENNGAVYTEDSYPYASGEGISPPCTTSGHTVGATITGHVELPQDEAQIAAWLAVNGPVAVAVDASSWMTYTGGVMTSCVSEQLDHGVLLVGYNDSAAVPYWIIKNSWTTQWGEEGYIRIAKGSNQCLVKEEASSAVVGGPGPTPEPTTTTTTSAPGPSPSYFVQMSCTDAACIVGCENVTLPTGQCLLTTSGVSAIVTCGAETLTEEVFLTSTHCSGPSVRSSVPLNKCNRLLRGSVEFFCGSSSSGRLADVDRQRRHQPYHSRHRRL
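Detergent-free condition (0.00005% Triton X-100) in acetate buffer pH 5.5 with DTT. 1.5 nM enzyme and compound were pre-mixed 15 min, then 2 uM Z-FR-AMC substrate added; reaction progress from fluorescence change between first and third reads (60 s).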
Cruzain inh Det: qHTS Assay for Promiscuous and Specific Inhibitors of Cruzain (with detergent) | AID 1478, 2009 | actives 0.43% (n = 200,000) | purified cruzain, Z-FR-AMC fluorescence, 0.01% Triton | Potency, µM, for inactives: max response, negative = inhibition, actives largely listed as inhibitors;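 also: plate controls were neutral wells for no effect and buffer without enzyme for full effect; nearly all actives have a fitted effect of over 40% in size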
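15 min RT preincubation of 1.5 nM cruzain with compound, then 2 uM Z-FR-AMC added; kinetic AMC fluorescence, 60 s delta. Triton X-100 0.01%, pH 5.5.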
* marks the source's active call; other numbers are inactive results; ? = inconclusive. Calls follow the shape of the dose curve; as a rule, active = well fitted curve in the direction sought with a large enough effect; inconclusive = small, poorly fitted or top-dose-only effect, or another doubt; inactive = no such curve, though single readings can be large; an effect the other way counts as inactive or inconclusive. Potency is read from the fitted curve at half-maximal effect.

SMILES | Cruzain inh noDet | Cruzain inh Det
Clc1ccc2nc(N3CCN(c4ccccc4)CC3)sc2c1 | 20µM* | -0.3%
CCOC(=O)c1sc2ccccc2c1S(=O)(=O)N1CCN(c2ccccc2F)CC1 | -27.0% | -4.5%
COc1ccc(Cn2nnnc2C(c2cccs2)N2CCN(c3ccc([N+](=O)[O-])cc3)CC2)cc1 (stereo not given) | 31.6µM* | -3.4%
COc1ccc(C(=O)Nc2ccc(-c3cc4ccccc4oc3=O)c(C)c2)cc1OC | ? | -2.0%
O=C(/C=C/c1ccco1)NC(=S)Nc1cccc(-c2nc3ccccc3o2)c1 | 10µM* | -8.2%
COc1cc(NC(=O)c2cc(Cl)ccc2Cl)ccc1-c1cc2ccccc2oc1=O | 20µM* | -14.9%
Nc1nnc(SCC(=O)c2ccc3ccccc3c2)s1 | 31.6µM* | -4.8%
CCc1nnc(NC(=O)c2cc(=O)c3cc(C)c(C)cc3o2)s1 | -14.3% | -2.4%
O=C(Nc1nnc(CSCc2ccccc2F)s1)c1cccc([N+](=O)[O-])c1 | ? | -7.4%
N#Cc1c(NC(=S)NC(=O)c2ccccc2)sc2c1CCCC2 | -23.7% | -3.2%
COc1ccc2nc(NC(=O)C3CCN(S(=O)(=O)c4cccs4)CC3)sc2c1 | ? | -1.2%
C[C@H]1CC[C@@]2(NC1)O[C@@H]1C[C@@H]3[C@@H]4CC=C5C[C@@H](O)CC[C@]5(C)[C@@H]4CC[C@]3(C)[C@H]1[C@@H]2C | -6.0% | -2.9%
Cc1ccc(NC(=O)CN2CCN(c3ccccc3F)CC2)cc1F | 5.9% | -3.8%
C=C/C(C)=C/[C@@]1(C)SC(=O)C(C)=C1O | 6.1% | 1.0%
Cc1cccc(CNc2cc(-c3ccoc3)ncn2)c1 | -15.7% | -2.7%
Cc1ccc2nc(/C(C#N)=C/c3cccc(Br)c3)[nH]c2c1 | 20µM* | -1.8%
O=C(Cc1cn2ccsc2n1)Nc1ccccn1 | -29.3% | -6.9%
O=C(Nc1ccc2nn(-c3ccccc3)nc2c1)c1ccc2c(c1)OCCO2 | ? | -7.3%
CCNc1nc(SC)nc(N(C#N)CC(=O)OC)n1 | 12.6µM* | 14.1µM*
NC1=NC(=O)/C(=C\C=C\c2ccccc2)S1 | ? | 3.5%
CCN(CC)S(=O)(=O)c1ccc2c(c1)N(CC(=O)NCCCN1CCN(c3cc(Cl)ccc3C)CC1)C(=O)CO2 | 3.8% | 0.2%
COc1cc2c(cc1NC(=O)C(C)Oc1ccccc1)oc1ccccc12 (stereo not given) | -13.6% | -8.8%
Cc1ccc2[nH]c(CSc3nnc(NC(=O)COc4ccc(F)cc4)s3)cc(=O)c2c1 | -8.2% | 3.5%
Cc1nc2c(C(=O)NCCCN(CC(C)C)CC(C)C)cnn2c(C)c1Cc1c(F)cccc1Cl | 5.7% | 0.2%
COc1cccc(/C=N/NC(=O)c2ccc(-c3ccccc3)cc2)c1O | 15.8µM* | 1.0%
SMILES | Cruzain inh noDet | Cruzain inh Det
CC1=NN(c2nc(-c3ccc(C)cc3)cs2)C(=O)C1N=Nc1ccc2ccccc2c1 (stereo not given) | 3.16µM* | -7.5%
CSc1ccc(/C=C/c2nc3ccccc3n2S(=O)(=O)c2cccc(Cl)c2)cc1 | -0.6% | -11.1%
Cc1oc(C)c2c(=O)cc(-c3ccc4c(c3)OCO4)cc(OC(=O)c3ccccc3Br)c12 | 15.8µM* | -9.5%
Cc1ccc(CSc2c(C)cnc3c2c(=O)n(C)c(=O)n3C)cc1 | -8.5% | 0.1%
COc1ccc(-c2noc(CSc3nc4sc(C)c(C)c4c(=O)n3-c3ccccc3)n2)cc1 | 7.94µM* | -3.3%
COCCOC(=O)C1=C(C)NC(SCC(=O)NC(C)(C)C)=C(C#N)C1c1ccco1 (stereo not given) | 11.6% | -4.1%
CCc1ccc(S(=O)(=O)c2cn(Cc3ccccc3F)c3cc(OC)c(OC)cc3c2=O)cc1 | ? | -2.1%
CC(=O)c1cccc(NC(=O)c2nc(-c3ccc(C)cc3)n3c2CCCCC3)c1 | -6.7% | -6.1%
CCN(CC)CCOC(=O)c1ccc(NC(=O)c2nn(-c3ccc(C)cc3)c(=O)c3c2c2ccccc2n3C)cc1 | 4.3% | -19.7%
CCS(=O)(=O)c1ccc(O)c(Nc2cc(C)nc(SC)n2)c1 | -20.3% | -12.1%
COc1cccc(/C=C/C(=O)OCC(=O)c2cc(C)n(CC3CCCO3)c2C)c1OC (stereo not given) | 12.7% | -6.2%
O=c1c(N2CCN(c3cccc(C(F)(F)F)c3)CC2)csc2ccccc12 | -6.1% | -5.5%
Cc1ccc(NS(=O)(=O)c2cc([N+](=O)[O-])ccc2NNC(=S)Nc2cc(C)ccc2C)c(C)c1 | ? | -10.4%
O=C(O)c1ccncc1.O=C(O)c1ccncc1.[Cl][Pt]([Cl])([Cl])[Cl] | 4.3% | 0.5%
COc1ccccc1NC(=O)c1sc2ncn(Cc3ccc(C)cc3)c(=O)c2c1C | -9.2% | 6.5%
Cc1ccc(C(NC(=O)/C=C\c2ccc3c(c2)OCO3)C(=O)Nc2ccc3c(c2)OCO3)cc1 (stereo not given) | 31.6µM* | -3.5%
CCc1ccc(-n2c(SCc3cccc(F)c3)nc3[nH]ncc3c2=O)cc1 | 7.5% | -10.8%
CCOC(=O)c1sc2ccccc2c1S(=O)(=O)N1CCN(c2cccc(C)c2C)CC1 | 12.6µM* | -2.3%
Cc1cc(C(=O)Cn2nnc(-c3ccc(Cl)cc3)n2)c(C)n1-c1ccccc1 | ? | -2.7%
COc1ccc2c(c1)c(=O)c(S(=O)(=O)c1ccc(C)cc1)cn2Cc1ccccc1C | -19.6% | -6.0%
O=C(CCC(=O)OCC(=O)c1ccc(-c2ccccc2)cc1)Nc1cccc(Cl)c1 | 25.1µM* | 2.4%
C[C@@H]1CC[C@@]2(OC1)O[C@H]1[C@@H](O)[C@H]3[C@@H]4CC[C@H]5C[C@@H](O[C@@H]6O[C@H](CO)[C@H](O[C@@H]7O[C@H](CO)[C@@H](O)[C@H](O[C@@H]8OC[C@@H](O)[C@H](O)[C@H]8O)[C@H]7O[C@@H]7O[C@H](CO)[C@@H](O)[C@H](O[C@@H]8O[C@H](CO)[C@@H](O)[C@H](O)[C@H]8O)[C@H]7O)[C@H](O)[C@H]6O)[C@H](O)C[C@]5(C)[C@H]4CC[C@]3(C)[C@H]1[C@@H]2C | ? | -2.4%
COc1ccc(NC(=O)CSc2nnc(-c3ccc(OC)cc3)s2)cc1 | 2.0% | -1.9%
CCc1cccc(CC)c1NC(=O)c1ccc2c(c1)CCN2S(=O)(=O)c1ccccc1 | -2.8% | -1.9%
COc1ccccc1CNC(=O)c1cnc2sc(N3CCOCC3)nn2c1=O | 2.6% | -1.9%
SMILES | Cruzain inh noDet | Cruzain inh Det
Cc1ccc(Nc2nnc(-c3ccc(C)c(S(=O)(=O)N4CCOCC4)c3)c3ccccc23)cc1 | 14.4% | 0.2%
O=C(Nc1ccc(-c2cn3ccccc3n2)cc1)c1ccc(Cl)cc1 | 12.6µM* | -2.9%
Cc1ccc(S(=O)(=O)c2nnn3c2nc(NCc2ccc4c(c2)OCO4)c2sccc23)cc1 | 9.3% | -5.9%
O=c1cc[nH]c(=S)[nH]1 | 0.4% | 4.4%
Cc1ccc(SCc2ccc(C(=O)Nc3cc([N+](=O)[O-])ccc3C)cc2)cc1 | -6.7% | -0.5%
O=S(=O)(c1cccc2ccccc12)N1CCN(c2ccc(Cl)c(Cl)c2)CC1 | 20µM* | -1.4%
CCOC(=O)c1sc(NC(=O)CSc2nc(-c3ccco3)cc(C(F)(F)F)n2)c(C(=O)OC)c1C | -8.6% | 0.9%
CC1CCCCC12NC(=O)N(CC(=O)Nc1sc3c(c1C(N)=O)CCC3)C2=O (stereo not given) | 8.3% | -22.4%
COc1cc(/C=N/Nc2cccc(C)c2)ccc1OC(=O)c1ccco1 | 15.8µM* | -2.4%
CC(C)NS(=O)(=O)c1ccc(OCC(=O)N2CCN(c3ccccc3F)CC2)cc1 | 1.8% | -1.7%
O=C(CSc1nnc(-c2ccc(F)cc2)c2ccccc12)Nc1ccccc1Cl | 15.8µM* | -4.9%
CC1CCN(S(=O)(=O)c2ccc(NC(=O)N3c4ccccc4Sc4ccccc43)cc2)CC1 | 12.6µM* | -1.1%
COc1ccc(C(=O)N2CCC[C@@]3(CCN(c4ccccn4)C3)C2)cc1 | 6.9% | -0.5%
CCCOc1ccc(NC(=O)CC2C(=O)N(c3ccc(C)cc3)C(=O)N2C(C)C)cc1 (stereo not given) | ? | -6.8%
O=C(c1ccc2c(c1)N(Cc1cccc(Cl)c1)C(=O)c1ccccc1S2(=O)=O)N1CCc2ccccc21 | 20µM* | -2.5%
Cc1cc(=O)c2c(O)cc(O)c(C)c2o1 | -9.2% | -5.2%
CC1=NN(c2nc(-c3ccc(C)cc3)cs2)C(=O)C1N=Nc1cccc(C)c1 (stereo not given) | 12.6µM* | -5.3%
CCOc1cc(/C=C2\C(=O)N(c3nc(-c4ccc(Br)cc4)cs3)N=C2c2ccccc2)ccc1O | 3.16µM* | ?
